This is an account of results in PubChem BioAssay (Tox21).

Assay [1] can be described thus: qHTS assay to test for compound auto fluorescence at 535 nm (green) in HEK293 cells (AID 720680). Note: % is set by controls: 0 for no effect and ±100 for the full control effect.
Assay [2] in a line: qHTS assay to test for compound auto fluorescence at 460 nm (blue) in HEK293 cell free culture (AID 720681). Note: % is set by controls: 0 for no effect and ±100 for the full control effect. The essentials:
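Blue fluorescence (Ex 405/Em 460 nm, triamterene-equivalent) was read immediately after pin transfer of compound or DMSO into medium (DMEM, 10% FBS) without cells.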
Background: Quantitative high-throughput screening tests each substance at several concentrations.

Assay [3] can be described thus: qHTS assay to test for compound auto fluorescence at 535 nm (green) in HEK293 cell free culture (AID 720682). Note: % is set by controls: 0 for no effect and ±100 for the full control effect. The essentials: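 No cells present: wells hold DMEM supplemented with 10% FBS, into which compound or vehicle is pinned. Green emission is then recorded (485 nm excitation, 535 nm emission) and scaled to fluorescein.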
Assay [4] in a line: qHTS assay to test for compound auto fluorescence at 590 nm (red) in HEK293 cell free culture (AID 720683). Note: % is set by controls: 0 for no effect and ±100 for the full control effect. The essentials:
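Red-channel autofluorescence of compounds in culture medium (DMEM, 10% FBS), no cells, measured at 540/590 nm. Rose Bengal sodium is the reference fluorophore for equivalence.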

Assay [5] is described as follows: qHTS assay to test for compound auto fluorescence at 590 nm (red) in HepG2 cell free culture (AID 720684). Note: % is set by controls: 0 for no effect and ±100 for the full control effect. In outline:
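No cells present: MEM + 10% FBS only. Compound pinned in, red label read (540/590 nm). Activity = fluorescence equivalent to Rose Bengal sodium.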

Assay [6] is described as follows: qHTS assay to test for compound auto fluorescence at 460 nm (blue) in HepG2 cell free culture (AID 720685). Note: % is set by controls: 0 for no effect and ±100 for the full control effect. The essentials:
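Cell-free plates of MEM plus 10% FBS received 23 nL compound or DMSO vehicle; blue-channel (405/460 nm) intensity scored against triamterene as reference fluorophore.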

The nature of assay [7]: qHTS assay to test for compound auto fluorescence at 535 nm (green) in HepG2 cell free culture (AID 720686). Note: % is set by controls: 0 for no effect and ±100 for the full control effect.
The target of assay [8] is Glucocorticoid receptor (Homo sapiens) (UniProt P04150). Put plainly: qHTS assay to identify small molecule agonists of the glucocorticoid receptor (GR) signaling pathway (AID 720691; active = well fitted activation curve with a large enough effect in the signal ratio in the repeat runs, not every such curve was filed as active; the % refers to the signal ratio; note: % is set by controls: 0 for no effect and ±100 for the full control effect). In outline:
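Agonist-mode qHTS in HeLa cells stably expressing a glucocorticoid-response-element beta-lactamase reporter. Fluorescence intensity read with FRET substrate (2 h, room temperature) after 18 h compound treatment at 37 C.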

Assay [9] has the same target. In words: qHTS assay to identify small molecule antagonists of the glucocorticoid receptor (GR) signaling pathway (AID 720692; active = well fitted inhibition curve with a large enough effect in the signal ratio in the repeat runs, not every such curve was filed as active; the % refers to the signal ratio; note: % is set by controls: 0 for no effect and ±100 for the full control effect). In outline: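 Inhibition of dexamethasone-driven (5 nM final) beta-lactamase expression was measured in GRE-reporter HeLa cells over 18 h at 37C. Fluorescence was read after 2 h with the B/G FRET substrate at room temperature.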
Assay [10] can be described thus: qHTS assay to identify small molecule antagonists of the glucocorticoid receptor (GR) signaling pathway - cell viability counter screen (AID 720693). Note: % is set by controls: 0 for no effect and ±100 for the full control effect; nearly all actives have a fitted effect of over 55% in size.
Assay [11] in a line: qHTS assay for identifying genotoxic compounds that show differential cytotoxicity against isogenic chicken DT40 cell lines with known DNA damage response pathways - wild type cell line (AID 743012). Note: nearly all actives have a fitted effect of over 60% in size. Note: potency is the fitted concentration of half-maximal effect. The essentials:
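Viability by ATP luminescence (CellTiter-Glo, 30 min RT) after 40 h compound treatment at 37 C/5% CO2, using 300 parental DNA repair-proficient DT40 cells per well.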

Assay [12] can be described thus: qHTS assay to identify small molecule antagonists of the androgen receptor (AR) signaling pathway - cell viability counter screen (AID 743033; note: % is set by controls: 0 for no effect and ±100 for the full control effect; nearly all actives have a fitted effect of over 45% in size).
A short description of assay [13]: qHTS assay to test for compound auto fluorescence at 460 nm (blue) in HepG2 cells (AID 720687). Note: % is set by controls: 0 for no effect and ±100 for the full control effect. In outline:
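Blue-channel autofluorescence (Ex/Em 405/460 nm, triamterene-equivalent) was measured after 1 hr compound exposure at 37 C, 5% CO2. Cells were HepG2, plated overnight at 37 C in MEM plus 10% FBS.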

Assay [14] is described as follows: qHTS assay for identifying genotoxic compounds that show differential cytotoxicity against isogenic chicken DT40 cell lines with known DNA damage response pathways - Rev3 mutant cell line (AID 743014). Note: nearly all actives have a fitted effect of over 55% in size. Note: potency is the fitted concentration of half-maximal effect.
Assay [15] in a line: qHTS assay for identifying genotoxic compounds that show differential cytotoxicity against isogenic chicken DT40 cell lines with known DNA damage response pathways - Rad54/Ku70 mutant cell line (AID 743015). Note: potency is the fitted concentration of half-maximal effect; nearly all actives have a fitted effect of over 60% in size.
Assay [16] can be described thus: qHTS assay to identify small molecule antagonists of the androgen receptor (AR) signaling pathway using the MDA cell line - cell viability counter screen (AID 743041; note: % is set by controls: 0 for no effect and ±100 for the full control effect; nearly all actives have a fitted effect of over 45% in size). In outline:
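Using the breast carcinoma line MDA-kb2 AR-luc, test chemicals were co-incubated with R1881 for 16 h; CellTiter-Fluor reagent, added at 15.5 h, provided a fluorescence measure of live cells.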

The target in assay [17] is Androgen receptor (Homo sapiens) (UniProt P10275). In words: qHTS assay to identify small molecule antagonists of the androgen receptor (AR) signaling pathway (AID 743035; active = well fitted inhibition curve with a large enough effect in the signal ratio in the repeat runs, not every such curve was filed as active; the % refers to the signal ratio; note: % is set by controls: 0 for no effect and ±100 for the full control effect). In outline: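 Antagonist mode: AR-bla HEK293 cells co-treated with test compounds and agonist R1881 for 16 h at 37C, 5% CO2. Beta-lactamase activity read as FRET fluorescence after 2 h room-temperature substrate loading.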

Assay [18] shares this target. In words: qHTS assay to identify small molecule agonists of the androgen receptor (AR) signaling pathway (AID 743036; active = well fitted activation curve with a large enough effect in the signal ratio in the repeat runs, with a control signal flat, not every such curve was filed as active; the % refers to the signal ratio; note: % is set by controls: 0 for no effect and ±100 for the full control effect). The essentials: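 Quantitative HTS of the Tox21 10K library in HEK293 cells bearing a stably integrated UAS-controlled beta-lactamase reporter. Compound exposure lasted 16 h at 37C. Reporter activity was detected by FRET substrate fluorescence after 2 h at room temperature.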

The target is the same in assay [19]. Put plainly: qHTS assay to identify small molecule agonists of the androgen receptor (AR) signaling pathway using the MDA cell line (AID 743040; note: % is set by controls: 0 for no effect and ±100 for the full control effect; nearly all actives have a fitted effect of over 20% in size). The essentials: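 Stable MMTV-luciferase reporter in MDA-kb2 cells; note the promoter carries GR as well as AR response elements. 16 h compound treatment, 37C, 0% CO2; ONE-Glo luminescence endpoint.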
Assay [20] shares this target. Put plainly: qHTS assay to identify small molecule antagonists of the androgen receptor (AR) signaling pathway using the MDA cell line (AID 743042; note: % is set by controls: 0 for no effect and ±100 for the full control effect; nearly all actives have a fitted effect of over 55% in size). In outline:
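Antagonist mode: compounds plus R1881 agonist added to MDA-kb2 AR-luc cells, incubated 16 h at 37C. Luciferase reporter luminescence quantified, with multiplexed CellTiter-Fluor readout for cell viability.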

A number with no mark means an inactive call. Inconclusive results are not listed. Calls of active or inactive are those of the source. Unless noted, calls come from the whole dose curve; as a rule, active = well fitted curve in the direction sought with a large enough effect in the repeat runs; inconclusive = weak or mixed curves; inactive = no such curve, though single readings can be large; an effect the other way counts as inactive or inconclusive.

Androgen receptor (Homo sapiens), sequence (P10275 whole entry, looked up): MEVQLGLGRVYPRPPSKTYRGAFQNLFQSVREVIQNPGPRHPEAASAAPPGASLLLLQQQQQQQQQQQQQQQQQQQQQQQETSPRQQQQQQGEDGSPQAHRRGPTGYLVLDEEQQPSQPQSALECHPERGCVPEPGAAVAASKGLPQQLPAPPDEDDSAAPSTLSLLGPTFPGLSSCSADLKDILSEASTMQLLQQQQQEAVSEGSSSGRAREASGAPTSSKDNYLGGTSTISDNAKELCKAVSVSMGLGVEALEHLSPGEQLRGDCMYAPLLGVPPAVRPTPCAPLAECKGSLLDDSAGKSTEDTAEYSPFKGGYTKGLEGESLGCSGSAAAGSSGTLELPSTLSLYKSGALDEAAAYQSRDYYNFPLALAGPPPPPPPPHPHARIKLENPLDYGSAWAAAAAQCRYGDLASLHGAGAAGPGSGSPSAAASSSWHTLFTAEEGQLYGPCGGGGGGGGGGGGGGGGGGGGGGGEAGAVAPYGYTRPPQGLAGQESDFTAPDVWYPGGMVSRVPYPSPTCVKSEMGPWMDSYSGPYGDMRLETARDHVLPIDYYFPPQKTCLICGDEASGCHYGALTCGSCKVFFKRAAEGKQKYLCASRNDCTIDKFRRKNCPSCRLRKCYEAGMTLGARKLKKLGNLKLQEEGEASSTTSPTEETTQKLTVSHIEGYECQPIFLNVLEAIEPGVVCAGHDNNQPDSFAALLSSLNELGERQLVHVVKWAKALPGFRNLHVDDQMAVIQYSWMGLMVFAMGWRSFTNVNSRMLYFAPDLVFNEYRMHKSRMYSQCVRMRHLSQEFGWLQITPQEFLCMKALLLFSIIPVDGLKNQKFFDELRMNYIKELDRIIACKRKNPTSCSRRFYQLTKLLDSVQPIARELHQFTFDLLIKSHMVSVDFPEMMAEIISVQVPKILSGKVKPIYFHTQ
Glucocorticoid receptor (Homo sapiens), sequence (P04150 whole entry, looked up): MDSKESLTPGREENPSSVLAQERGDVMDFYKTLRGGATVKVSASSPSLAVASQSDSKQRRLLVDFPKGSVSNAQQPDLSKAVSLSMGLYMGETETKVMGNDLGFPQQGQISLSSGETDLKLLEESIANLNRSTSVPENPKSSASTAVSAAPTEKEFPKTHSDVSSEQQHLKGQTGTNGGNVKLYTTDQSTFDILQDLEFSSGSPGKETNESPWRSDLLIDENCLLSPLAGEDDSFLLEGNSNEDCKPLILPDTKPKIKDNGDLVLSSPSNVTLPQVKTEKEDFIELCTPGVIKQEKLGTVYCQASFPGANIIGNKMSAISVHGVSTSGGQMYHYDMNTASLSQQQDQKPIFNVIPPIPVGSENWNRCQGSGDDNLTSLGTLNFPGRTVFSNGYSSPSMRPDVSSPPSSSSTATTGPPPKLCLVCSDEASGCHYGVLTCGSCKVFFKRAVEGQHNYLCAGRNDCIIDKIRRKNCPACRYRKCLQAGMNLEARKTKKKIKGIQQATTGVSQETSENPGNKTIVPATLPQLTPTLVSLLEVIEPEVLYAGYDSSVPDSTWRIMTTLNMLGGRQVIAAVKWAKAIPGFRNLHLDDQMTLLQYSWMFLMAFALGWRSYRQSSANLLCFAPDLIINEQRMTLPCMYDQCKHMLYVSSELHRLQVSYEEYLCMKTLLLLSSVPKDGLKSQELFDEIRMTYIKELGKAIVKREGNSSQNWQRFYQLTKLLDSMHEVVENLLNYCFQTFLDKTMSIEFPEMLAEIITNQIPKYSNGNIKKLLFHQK

As to `CC(C(=O)O)c1ccc2c(c1)[nH]c1ccc(Cl)cc12` (stereo not drawn), the Potency entry in assay [1], in assay [2], in assay [3], in assay [4], in assay [5] and in [6] was “inactive” in each case. The Potency entry in assay [7], in assay [8], in assay [9], in [10], in assay [11] and in assay [12] was “inactive” in each case.
With `O=c1[nH]c(=O)n([C@H]2C[C@H](O)[C@@H](CO)O2)cc1F`, the Potency result in assay [1], in [2], in assay [3], in assay [5], in assay [6] and in assay [7] was “inactive” each time. The Potency result in assay [13], in assay [9], in assay [10], in assay [12] and in [16] was “inactive” each time. In addition, the Potency in assay [14] is 3.8 nM (active); in assay [15], 1.9 nM (active).
Take `CCCCC(CC)CN1CN(CC(CC)CCCC)CC(C)(N)C1` (stereo not drawn): in assay [1], the fluorescence, % of fluorescein was -0.025% [at 18.6 µM]. The fluorescence, % of fluorescent control was -0.0323% [at 18.6 µM] in assay [2], -0.232% [at 18.6 µM] in assay [4] and -0.127% [at 18.6 µM] in assay [6]. Besides, the activity change in assay [3] was 0.0339% [at 18.6 µM, stronger effect = higher value]. For the same compound, the fluorescence, % of Rose Bengal in assay [5] was 0.0615% [at 18.6 µM]. The fluorescence, % of fluorescein control in [7] is -0.051% [at 18.6 µM]. For the same compound, the Potency result in [10], in [12], in [17], in assay [18], in assay [16] and in [20] was “inactive” throughout. Besides, the Potency in [11] was 10100 nM (active); in assay [14] it was 12700 nM (active). Also, the compound was classed as inactive in [19].
In the case of `Cc1cc(-c2ccc(N=Nc3cc(S(=O)(=O)O)c4ccccc4c3N)c(C)c2)ccc1N=Nc1cc(S(=O)(=O)O)c2ccccc2c1N`, the Potency result in assay [1], in assay [2], in assay [3], in assay [4], in [5] and in [6] was “inactive” throughout. Moreover, the Potency result in [7], in assay [8] and in [10] was “inactive” throughout. Also, the Potency in [11] was 548 nM (active); in assay [14], 388 nM (active); in assay [15], 346 nM (active).
Take `CCC(C)n1ncn(-c2ccc(N3CCN(c4ccc(OC[C@H]5CO[C@](Cn6cncn6)(c6ccc(Cl)cc6Cl)O5)cc4)CC3)cc2)c1=O` (stereo partly drawn): the Potency entry in assay [1], in assay [2], in assay [3], in [4], in assay [5] and in [6] was “inactive” in each case. The Potency result in assay [7], in assay [10], in assay [12] and in assay [16] was “inactive” each time. Also, the Potency in assay [11] and in [15] was 596 nM (active) each time.
For `ClCCl`, the Potency entry in assay [1], in [2], in assay [3], in assay [4], in assay [5] and in [6] was “inactive” in each case. Further, the Potency result in [7], in [8], in assay [9], in [10], in [14] and in assay [12] was “inactive” throughout. In addition, the Potency entry in assay [17], in assay [18] and in assay [20] was “inactive” each time. Further, the compound was classed as inactive in [19].
Take `CCCCCCCCCCCC(=O)OCC(C)OC(=O)CCCCC(=O)O` (stereo not drawn): the Potency result in [1], in [2], in assay [3], in [4], in assay [5] and in [6] was “inactive” in each case. Besides, the Potency entry in [7], in assay [8], in [10], in [14], in [12] and in assay [16] was “inactive” in each case.
